Laboratory results published in PubChem BioAssay (NCI).
About 83,000 compounds went through this panel and 20% of them were active in at least one assay; those are over-represented in the sample as a whole.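 48-hour exposure, single concentration, 96-well plates; percent growth endpoint where 0 means no net growth. Active: below 10.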 Calls of active or inactive are those of the source.

Columns and labels:
Assay in all cases: NCI-60 one-dose screen, 48 h (100 = growth as untreated, 0 = no growth, -100 = all killed)
Details in all cases: 10 µM unless noted
[1] = system: SK-MEL-2 melanoma
[2] = system: EKVX NSCLC
[3] = system: SN12C renal
[4] = system: UO-31 renal
[5] = system: TK-10 renal
[6] = system: ACHN renal
[7] = system: CAKI-1 renal
[8] = system: A498 renal
[9] = system: CCRF-CEM leukemia
[10] = system: MOLT-4 leukemia
[11] = system: SR leukemia
[12] = system: RPMI-8226 leukemia
[13] = system: OVCAR-8 ovarian
[14] = system: OVCAR-5 ovarian
[15] = system: OVCAR-4 ovarian
[16] = system: SK-OV-3 ovarian
[17] = system: IGROV1 ovarian
[18] = system: OVCAR-3 ovarian
[19] = system: HS 578T breast
[20] = system: NCI/ADR-RES ovarian

Measured: growth

Nc1ccc(-c2ccc(N)c(S(=O)(=O)O)c2)cc1S(=O)(=O)O
inactive: [1] 127% | [2] 119% | [3] 102% | [4] 94.5% | [5] 122% | [6] 105% | [7] 123% | [8] 141% | [9] 127% | [10] 131% | [11] 153% | [12] 110% | [13] 116% | [14] 116% | [15] 108% | [16] 103% | [17] 120% | [18] 108% | [19] 113% | [20] 114%

C[n+]1ccccc1C[n+]1ccccc1
inactive: [1] 94.4% | [2] 113% | [3] 105% | [4] 90.5% | [5] 98.9% | [6] 112% | [7] 114% | [8] 109% | [9] 92.7% | [10] 83.6% | [11] 88.6% | [12] 108% | [13] 95.9% | [14] 113% | [15] 113% | [16] 109% | [17] 130% | [19] 121% | [20] 113%

NC(CS/C(Cl)=C/Cl)C(=O)O (stereo not drawn)
inactive: [1] 53.7% | [2] 81.4% | [3] 87% | [4] 82.6% | [5] 117% | [6] 95.2% | [7] 89.6% | [9] 66.5% | [10] 97.1% | [11] 96% | [12] 36.2% | [13] 64.6% | [14] 99.8% | [15] 101% | [16] 94% | [17] 96.4% | [19] 104% | [20] 86.2%
active: [8] -60%

CCCOC(=O)c1nc(N(CC2CCCCC2)C(=O)NC)sc1/N=C/c1ccccc1
inactive: [3] 15% | [4] 23.9% | [5] 52.5% | [6] 17.4% | [7] 31.7% | [8] 63.5% | [13] 29% | [14] 40% | [15] 35.1% | [16] 24.7% | [17] 19.4%
active: [1] -0.0368% | [2] 9.94% | [9] 2.45% | [10] 3.07% | [11] -17.2% | [12] -48.2% | [18] 4.38% | [20] -14%

CC12CCC(O)CC1=CCC1C2CCC2(C)C3=NN=CC3CC12 (stereo not drawn)
inactive: [1] 118% | [2] 81.9% | [3] 105% | [4] 105% | [5] 108% | [6] 97.7% | [7] 127% | [8] 124% | [9] 91% | [10] 83.8% | [11] 60.1% | [12] 96.5% | [13] 107% | [14] 106% | [15] 107% | [16] 115% | [19] 95.6% | [20] 98.6%

Cc1cc(C(=C2C=CC(=Nc3ccccc3)C=C2)c2ccc(Nc3ccccc3)cc2)ccc1N
inactive: [10] 22.2%
active: [1] -87.4% | [2] -42.7% | [3] -63.5% | [4] -67.4% | [5] -64.7% | [6] -89.8% | [7] -56.6% | [8] -78.8% | [9] 3.34% | [11] 9.34% | [12] 4.29% | [13] -59.3% | [14] -60% | [15] -74.2% | [16] -64.8% | [17] -26.9% | [18] -93.7% | [20] -46.7%

O=C(O)c1cccc2cccc(-c3c4ccc(=O)c(O)c-4oc4c(O)c(O)ccc34)c12
inactive: [1] 96.8% | [2] 83.7% | [3] 91% | [4] 66.6% | [5] 110% | [6] 92.3% | [7] 90.2% | [8] 104% | [9] 94.7% | [10] 82.2% | [11] 83.6% | [12] 123% | [13] 100% | [14] 97.5% | [15] 97.4% | [16] 90.1% | [17] 101% | [18] 93.5% | [19] 99.5% | [20] 96.7%

c1ccc(-c2cc3cc4ccccc4cn3c2)cc1
inactive: [1] 90.1% | [2] 85.3% | [3] 87.6% | [4] 60.9% | [5] 101% | [6] 89.6% | [7] 84.7% | [8] 96.3% | [9] 90.2% | [10] 83.2% | [11] 67.4% | [12] 66.4% | [13] 85.4% | [14] 112% | [15] 76.4% | [16] 92.2% | [17] 79.7% | [18] 88.9% | [19] 88.2% | [20] 91.7%

O=[N+]([O-])C=C(c1ccccc1)c1ccccc1
inactive: [1] 95.5% | [2] 71% | [3] 81.1% | [4] 60.9% | [5] 84.8% | [6] 85.4% | [7] 57.1% | [8] 124% | [9] 68.6% | [10] 70.9% | [11] 22.8% | [12] 64.5% | [13] 92.5% | [14] 83.2% | [15] 79.5% | [16] 78% | [17] 86.5% | [18] 90.1% | [20] 75.5%

CC1(C)OC2C(COC(c3ccccc3)(c3ccccc3)c3ccccc3)OC(c3c[nH]c4c(N)ncnc34)C2O1 (stereo not drawn)
active: [10] -7.93%
inactive: [1] 69.8% | [2] 55.3% | [3] 50.1% | [4] 58.3% | [5] 84.2% | [6] 52.2% | [7] 56.6% | [8] 74.7% | [9] 36.3% | [11] 28.3% | [12] 27.4% | [13] 56.1% | [14] 82.9% | [15] 50.1% | [16] 70% | [17] 75.5% | [19] 77.5% | [20] 86.9%

CC(C)N=C(N)/N=C(\N)Nc1ccc2ccc3ccccc3c2c1
inactive: [9] 12.3% | [20] 41.5%
active: [1] -81.8% | [2] -91.2% | [3] -84.6% | [4] -58.4% | [5] -89.6% | [6] -89.2% | [7] -81.1% | [8] -73.7% | [10] -3.58% | [11] -47.3% | [12] -26.9% | [13] -60.2% | [14] -88.5% | [15] -56.9% | [16] -63.3% | [17] -56.7% | [18] -83%

CN(C)c1ccc(/C=C/c2ccnc3ccccc23)cc1
inactive: [2] 22.4% | [3] 36.2% | [4] 50.2% | [5] 59.5% | [6] 47.4% | [7] 45.7% | [8] 62% | [9] 51.1% | [10] 33.1% | [11] 21% | [12] 11.7% | [13] 20.2% | [14] 84.4% | [15] 69.6% | [18] 45.1% | [19] 53.5% | [20] 29.3%
active: [1] -5.02%

Cc1cc(I)nc2ccccc12
inactive: [1] 110% | [2] 101% | [3] 109% | [4] 91.7% | [5] 113% | [6] 107% | [7] 98.7% | [8] 117% | [9] 92.2% | [10] 101% | [11] 107% | [13] 107% | [14] 100% | [15] 112% | [16] 109% | [18] 130% | [20] 109%

CC1C(c2ccccc2)OCCN1C(=S)Nc1ccc(S(=O)(=O)N2CCCCC2)cc1 (stereo not drawn)
inactive: [1] 104% | [2] 92.1% | [3] 96.1% | [4] 94.5% | [5] 116% | [6] 96.4% | [7] 36.4% | [8] 99.3% | [9] 81% | [10] 99.5% | [12] 80.4% | [13] 92.5% | [14] 87.9% | [15] 106% | [16] 110% | [17] 106% | [18] 114% | [19] 85.8% | [20] 92.4%

Cn1ccc(=Nc2ccc(NC(=O)c3ccc(N=c4ccn(C)c5ccc([N+](=O)[O-])cc45)cc3)cc2)cc1
inactive: [1] 91.1% | [2] 77.5% | [3] 45.3% | [4] 82.6% | [5] 122% | [6] 99.2% | [7] 113% | [8] 97.6% | [9] 89.2% | [10] 126% | [11] 107% | [13] 69.3% | [14] 87.9% | [15] 59.4% | [16] 91.4% | [17] 64.8% | [19] 100% | [20] 106%
